Assay results taken from PubChem BioAssay (NCATS).
Results filed as inconclusive are left out. The source made the active and inactive calls. The call rests on the fitted dose curve; in most records, active means well fitted inhibition curve with a large enough effect; inconclusive means small, poorly fitted or top-dose-only effect; inactive means flat fitted curve, though single readings scatter.

Tests used:
Test in all cases: Cytotoxic Profiling of Annotated Libraries Using Quantitative High-Throughput Screening (AID 1296008); further: nearly all actives have a fitted effect of over 60% in size
Conditions in all cases: Five cell lines viability, CellTiter-Glo ATP luminescence, 48-72 h; max response: active compounds read low
CRL-7250 = normal cell line; test system: CRL-7250
Outline: (§1)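 Compounds were pin-transferred onto cells and incubated 48 or 72 hr at 37 degree Celsius, 95% humidity. CellTiter-Glo was added, plates sat 10 min at room temperature, then ATP-coupled luminescence was imaged as the viability read-out.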

HEK293 = test system: HEK293
Outline: as §1

HaCat = test system: HaCat
Outline: as §1

KB-3-1 = test system: KB-3-1
Outline: as §1
On the % scale 0 is the no-effect control and ±100 the full control effect; potency means the concentration at half of the fitted maximal effect.

C[C@]12C=C[C@@]3(CCC4[C@](C)(CO)CCC[C@@]4(C)C3CC1)C2 (some centres not stated)
inactive: max response (CRL-7250) -1.08% | max response (HEK293) -17.4% | max response (HaCat) -20.7% | max response (KB-3-1) 4.11%

C=CC(C)(C)C12C=C(OC)C(=O)N3C(C(C)C)C(=O)NC31N(OC)c1ccccc12 (configuration not stated)
inactive: max response (CRL-7250) 1.83% | max response (HEK293) -5.71% | max response (HaCat) -0.498% | outcome (KB-3-1)

CCOCc1nc2c(N)nc3ccccc3c2n1CC(C)(C)O
inactive: max response (CRL-7250) -6.16% | max response (HEK293) -5.94% | max response (HaCat) 3.85% | max response (KB-3-1) -7.57%

C=CC(C)(O)CC/C=C(\C)C(=O)OC1C(O)C(CO)OC(OC(=O)C23CCC(C)(C)CC2C2=CCC4C5(C)CCC(OC6OC(COC7OCC(OC(C)=O)C(O)C7OC7OC(COC(C)=O)C(O)C(O)C7O)C(O)C(O)C6O)C(C)(C)C5CCC4(C)C2(C)C(O)C3O)C1OC1OCC(OC2OCC(O)C(OC3OCC(O)C(O)C3O)C2O)C(O)C1O (configuration not stated)
inactive: max response (CRL-7250) -9.65% | max response (HEK293) -3.37% | max response (HaCat) -19.8% | max response (KB-3-1) 4.25%

NC(=O)c1cccc(-c2cc(OC(=O)NC3CCCCC3)ccc2O)c1
inactive: max response (CRL-7250) 2.23% | max response (HEK293) -86.9% | max response (HaCat) 4.07% | max response (KB-3-1) -19.2%

CO[C@H]1O[C@@H]2O[C@]3(C)CC[C@H]4[C@H](C)CC[C@@H]([C@H]1C)[C@@]24OO3
inactive: max response (CRL-7250) -2.96% | max response (HaCat) -0.0315% | outcome (KB-3-1)
active: Potency (HEK293) 10.3 µM

C=C1CCC2C(C)(C)C(O)CCC2(C)C1CCC(C)CCO (configuration not stated)
active: Potency (HEK293) 11.4 µM
inactive: max response (CRL-7250) -1.18% | max response (HaCat) -1.49% | max response (KB-3-1) -10.1%

C=C1[C@H](OC(C)=O)[C@H]2[C@@H](OC(C)=O)[C@](C)(OC(C)=O)C[C@]2(OC(C)=O)C(=O)[C@H](C)/C=C/C(C)(C)C(=O)[C@H](OC(=O)C(C)C)[C@H]1OC(C)=O
inactive: max response (CRL-7250) 0.468% | max response (HEK293) 1.22% | max response (HaCat) -2.43% | outcome (KB-3-1)

C/C=C1\[C@H](O[C@@H]2O[C@H](CO)[C@@H](O)[C@H](O)[C@H]2O)OC=C(C(=O)OC)[C@H]1CC(=O)O
inactive: max response (CRL-7250) -9.39% | max response (HEK293) 3.99% | max response (HaCat) -13.1% | max response (KB-3-1) -0.621%

COC(=O)C1=CO[C@@H](O[C@@H]2O[C@H](CO[C@@H]3O[C@H](COC(=O)/C=C/c4cc(OC)c(O)c(OC)c4)[C@@H](O)[C@H](O)[C@H]3O)[C@@H](O)[C@H](O)[C@H]2O)[C@@H]2C(CO)=CC[C@H]12
inactive: max response (CRL-7250) -3.63% | max response (HEK293) 0.174% | max response (HaCat) 4.35% | outcome (KB-3-1)

CCC(C)C(=O)OC1CC(C)C=C2C=CC(C)C(CCC(O)CC(O)CC(=O)O)C21 (configuration not stated)
inactive: max response (HEK293) -0.653% | max response (HaCat) -2.56% | max response (KB-3-1) 5.43%
active: Potency (CRL-7250) 7.09 µM

C=C(CO[C@@H]1O[C@H](CO[C@@H]2OC[C@](O)(CO)[C@H]2O)[C@@H](O)[C@H](O)[C@H]1O)C1Cc2cc(C(C)=O)ccc2O1 (some centres not stated)
inactive: max response (CRL-7250) -1.55% | max response (HEK293) -4.65% | max response (HaCat) -0.415% | max response (KB-3-1) 7.61%

CCc1ccc(Cc2ccc3c(c2)[C@]2(OC3)O[C@H](CO)[C@@H](O)[C@H](O)[C@H]2O)cc1
inactive: outcome (CRL-7250) | max response (HEK293) -3.78% | max response (HaCat) 3.62% | max response (KB-3-1) -4.58%

C[C@@H]1C[C@@H](O)[C@@]23CO[C@@H](O)[C@@H]2CCC[C@@H]3[C@@]12C[C@@H](c1ccoc1)OC2=O
inactive: max response (CRL-7250) 0.0668% | max response (HEK293) -9.22% | max response (HaCat) -27.9% | max response (KB-3-1) 7.75%

COc1c2c(c(C)c3c1C(=O)OC3)O[C@@]1(C)CCC3(C(C)(C)O)OC(=O)CC[C@]3(C)[C@H]1C2 (some centres not stated)
inactive: max response (CRL-7250) -2.51% | max response (HEK293) -0.697% | max response (HaCat) -17.1% | outcome (KB-3-1)

O=C(O)CCCCCC[C@H]1C(=O)NC(=O)N1CC[C@@H](O)C1CCCCC1
inactive: max response (CRL-7250) 3.98% | max response (HEK293) -1.93% | outcome (HaCat) | outcome (KB-3-1)

CC(C)(F)C[C@@H](N[C@@H](c1ccc(-c2ccc(S(C)(=O)=O)cc2)cc1)C(F)(F)F)C(=O)NC1(C#N)CC1
inactive: max response (CRL-7250) 0.789% | max response (HEK293) -10.4% | max response (HaCat) -33% | outcome (KB-3-1)

CC1(C)CC[C@]2(C(=O)O[C@@H]3O[C@H](CO)[C@@H](O)[C@H](O)[C@H]3O)CC[C@]3(C)C(=CCC4[C@@]5(C)C[C@@H](O)[C@H](O)[C@](C)(C(=O)O)C5CC[C@]43C)C2C1O (some centres not stated)
inactive: max response (CRL-7250) 2.5% | max response (HEK293) -1.42% | max response (HaCat) 1.77% | max response (KB-3-1) -4.21%
